# Source: PubChem BioAssay
# Where “and” joins values, the source holds several entries; their conditions need not be identical. Equal values may be shown once. Inconclusive results are not listed. Calls of active or inactive are those of the source. Unless noted, the limit is not given here; nearly all actives have AC50 up to about 26 µM.
# Experiments:
# [1] = viability loss in pontine glioma line – cell-based, SU-DIPG-XVII, MIPE5.0, CellTiter-Glo, qHTS, dose response (AID 1347060); settings: CellTiter-Glo ATP luminescence;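 as to AC50: cells exposed to compound for 48 hours before viability readout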
# [2] = viability loss in pontine glioma line – cell-based, SU-DIPG-XIII, MIPE4.0, CellTiter-Glo, qHTS, dose response (AID 1347061; cut-off not given, nearly all actives have AC50 up to about 37 µM;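 also: cells exposed to compound for 48 hours before readout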); settings: CellTiter-Glo ATP luminescence
# [3] = viability loss in pontine glioma line – cell-based, JHH-DIPG-1, MIPE4.0, CellTiter-Glo, qHTS, dose response (AID 1347062; cut-off not given, nearly all actives have AC50 up to about 27 µM;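 as to AC50: cells exposed to compound for two days before readout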); settings: JHH-DIPG-1 viability, CellTiter-Glo ATP luminescence
# [4] = viability loss in pontine glioma line – cell-based, SU-DIPG-IV, MIPE4.0, CellTiter-Glo, qHTS, dose response (AID 1347063; cut-off not given, nearly all actives have AC50 up to about 30 µM;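 also: compound exposure lasted 48 hours before the viability readout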); settings: CellTiter-Glo ATP luminescence
# [5] = viability loss in pontine glioma line – cell-based, SU-DIPG-XIII, MIPE5.0, CellTiter-Glo, qHTS, dose response (AID 1347064; cut-off not given, nearly all actives have AC50 up to about 23 µM;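 as to AC50: cells exposed to compound for 48 hours before the viability read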); settings: CellTiter-Glo ATP luminescence
# [6] = viability loss in pontine glioma line – cell-based, SU-DIPG-XXV, MIPE5.0, CellTiter-Glo, qHTS, dose response (AID 1347065); settings: CellTiter-Glo ATP luminescence;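 also: cells exposed to compound for 48 hours before ATP readout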
# [7] = growth inhibition of DIPG cells – cell-based, MIPE4.0 library, CellTiter-Glo luminescence, qHTS (AID 1347066; cut-off not given, nearly all actives have AC50 up to about 30 µM;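 also: cells exposed to compound for 48 hours before readout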); settings: SU-DIPG-VI viability, CellTiter-Glo ATP luminescence
# [8] = JHH-DIPG-1 glioma cell viability, MIPE5.0 library, CellTiter-Glo luminescence, qHTS (AID 1347067); settings: JHH-DIPG-1 glioma viability, CellTiter-Glo ATP luminescence;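 also: cells exposed to compound for 48 hours before readout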
# [9] = growth inhibition of DIPG cells – cell-based, MIPE5.0 library, qHTS (AID 1347068; cut-off not given, nearly all actives have IC50 up to about 30 µM;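 as to IC50: cells exposed to compound for 48 hours before viability readout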); settings: SU-DIPG-XXV viability
# [10] = viability loss with induced miR-34 in A549 – imaging, A549 dox-inducible miR-34, nuclei and caspase counts, primary screen (AID 1347080;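 active = compounds whose cell count with miR-34 switched on is under 0.7 times the count with it off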); settings: A549 miR-34 inducible, Hoechst nuclei count, 48 h
# [11] = MELAS cybrid and Rieske KO viability enhancers – cell-based, MELAS cybrids, Rieske KO mouse fibroblasts, CellTiter-Glo, primary screen (AID 1508586;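 active = mean z-score across replicates of 1.96 or higher in either the MELAS or the Rieske mutant cell line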;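 also: z relative to plate mean and SD of compound and empty wells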); settings: low glucose
# [12] = compounds altering HSF1 focus formation in cells – imaging, Selleck Cancer Library (AID 1347162; in the data active = plate-normalised HSF1 focus index below about 0.46); settings: human cells, HSF1 nuclear foci imaging, at 10 µM; SSMD: measured here: HSF1 foci SSMD mean; cell count: measured here: cell number; plate-normalised HSF1 focus index: stronger effect = lower value
# [13] = stronger effect = lower value, cell number ratio, induced over uninduced
# [14] = measured here: relative caspase fold change +Dox/-Dox
# [15] = measured here: total cells with miR-34 induction, stronger effect = lower value
# [16] = measured here: total cells without miR-34 induction
# [17] = MELAS cybrid survival, CellTiter-Glo 48 h, stronger effect = higher value
# [18] = Rieske KO mouse fibroblast survival, CellTiter-Glo 72 h
smiles,measurement,setting,value
C=C1C(=O)O[C@@H]2[C@H]3O[C@]3(C)CC/C=C(\C)CC[C@@H]12,AC50,[1],9.34 µM (active)
same,AC50,[2],16.6 µM (active)
same,AC50,[3],14.8 µM (active)
same,AC50,[4],7.43 µM (active)
same,AC50,[5],4.68 µM (active)
same,AC50,[6],7.42 µM (active)
same,AC50,[7],3.72 µM (active)
same,AC50,[8],6.61 µM (active)
same,IC50,[9],16.6 µM (active)
same,fold change,[10]; [13],0.927 (inactive) and 0.781 (inactive)
same,fold change,[10]; [14],1.09 and 1.49
same,cell count,[10]; [15],4920 and 316
same,cell count,[10]; [16],5310 and 404
same,z-score,[11]; [17],2.28 (active)
same,z-score,[11]; [18],-0.174
COc1ccc(-c2ccc3ncc4c(c3c2)n(-c2ccc(N3CCNCC3)c(C(F)(F)F)c2)c(=O)n4C)cn1,AC50,[1],0.105 µM (active)
same,AC50,[2],0.0469 µM (active)
same,AC50,[3],0.0662 µM (active)
same,AC50,[4],0.0187 µM (active)
same,AC50,[5],0.118 µM (active)
same,AC50,[6],0.0525 µM (active)
same,AC50,[7],0.187 µM (active)
same,AC50,[8],0.235 µM (active)
same,IC50,[9],0.59 µM (active)
same,fold change,[10]; [13],0.93 (inactive)
same,fold change,[10]; [14],1.48
same,cell count,[10]; [15],603
same,cell count,[10]; [16],648
same,z-score,[11]; [17],0.639 (inactive)
same,z-score,[11]; [18],-3.7
CC(C)c1ccc(Cn2ccc3c4c(N)nc(NC5CC5)nc4ccc32)cc1,AC50,[1],2.63 µM (active)
same,AC50,[2],20.9 µM (active)
same,AC50,[3],4.69 µM (active)
same,AC50,[4],4.18 µM (active)
same,AC50,[5],6.61 µM (active)
same,AC50,[6],2.63 µM (active)
same,AC50,[7],18.7 µM (active)
same,AC50,[8],5.25 µM (active)
same,IC50,[9],3.72 µM (active)
same,SSMD,[12],-7.04
same,cell count,[12],3190
same,plate-normalised HSF1 focus index,[12],0.581 (inactive)
O=C(NC1CCOCC1)c1ccc(-c2cc(-c3cn[nH]c3-c3ccccn3)ccn2)cc1,outcome,[1],inactive
same,outcome,[2],inactive
same,outcome,[3],inactive
same,outcome,[4],inactive
same,outcome,[5],inactive
same,outcome,[6],inactive
same,outcome,[7],inactive
same,outcome,[8],inactive
same,outcome,[9],inactive
same,fold change,[10]; [13],0.83 (inactive)
same,fold change,[10]; [14],0.736
same,cell count,[10]; [15],8800
same,cell count,[10]; [16],10600
same,z-score,[11]; [17],-0.384 (inactive)
same,z-score,[11]; [18],0.682
